For this test, the target named is PEG-3 (UniProt Q6IN02). Briefly: GAPDH versus PEG-3 reporter suppression – cell-based, luminescence, counter-screen for PEG-3 promoter inhibitor project, SAR follow-up (AID 651551). The conditions noted are these: HeLa PEG-Prom / GAPDH luciferase reporter, 6 or 24 h, run 2, 24 h; at 99 µM (top of the series). A general note: The purpose of a counterscreen is to sort out artefacts and off-target activity.
Turning to `Cc1cc(NC(=O)c2ccccc2)n(-c2nc3ccccc3[nH]2)n1`, the inhibition % (higher = more inhibition) is -13.6%.

Turning to `COCCCNC(=O)c1ccc(Cn2c(=O)c3ccccc3n(Cc3ccccc3C#N)c2=O)cc1`, the inhibition % (higher = more inhibition) worked out at 54.9%.

On to `COc1ccc(-n2nc(C(=O)NCC(=O)Nc3ccc(OC)c(OC)c3)c3ccccc3c2=O)cc1`, for which the inhibition % (higher = more inhibition) was found to be 35.2%.

`Cc1nc(NC(=O)c2ccccc2)sc1-c1csc(Nc2ccccc2)n1`: the inhibition % (higher = more inhibition) is 63.3%.

On to `COc1ccc(-n2nc(C(=O)NCC(=O)Nc3cccc(OC)c3)c3ccccc3c2=O)cc1`, for which the inhibition % (higher = more inhibition) was determined as 21.2%.

Consider `Cc1cc(NC(=O)c2ccccc2)n(-c2nc3ccccc3n2C)n1`, for which the inhibition % (higher = more inhibition) worked out at 12.8%.

These data come from PubChem BioAssay AID651551 (Sanford-Burnham Center for Chemical Genomics, 2012).
